# PMC7862700, “An all-to-all approach to the identification of sequence-specific readers for epigenetic DNA modifications on cytosine”
# What was measured:
# Test in all cases: DAPPL (digital affinity profiling via proximity ligation, sequencing); 10 mM Tris-HCl pH 7.5, 50 mM NaCl, 1 mM DTT, 4% glycerol, room temperature, 30 min; GST-TFs on glutathione beads, 16-mer random dsDNA library, 0.1% formaldehyde crosslink after washing; high values mean tight binding
# Conditions in all cases: protein: recombinant; tags: N-terminal GST; dsDNA, one strand shown
# [1] = target: T1, ELK1 (Homo sapiens, UniProt P19419 1-428)
# T1 sequence: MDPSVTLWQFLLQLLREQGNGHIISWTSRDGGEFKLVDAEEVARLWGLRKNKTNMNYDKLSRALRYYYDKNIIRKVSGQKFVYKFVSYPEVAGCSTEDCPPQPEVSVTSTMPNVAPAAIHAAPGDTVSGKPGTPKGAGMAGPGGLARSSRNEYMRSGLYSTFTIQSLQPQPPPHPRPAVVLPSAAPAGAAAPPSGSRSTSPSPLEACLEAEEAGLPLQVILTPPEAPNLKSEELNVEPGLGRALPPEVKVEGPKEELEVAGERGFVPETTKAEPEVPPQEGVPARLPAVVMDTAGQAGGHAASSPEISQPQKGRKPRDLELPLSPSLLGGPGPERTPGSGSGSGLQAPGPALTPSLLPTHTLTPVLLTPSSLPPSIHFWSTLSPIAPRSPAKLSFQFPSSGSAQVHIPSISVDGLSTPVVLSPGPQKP
# Procedure, shortened: (§1)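 GST fusions of human transcription factors were expressed in yeast and captured with glutathione beads. Once given DNA barcodes and pooled alongside a tag-only sample, they were incubated for 30 min at room temperature with 200 nmole of a random double-stranded 16-mer DNA library in Tris/NaCl/DTT/glycerol buffer, then washed, crosslinked (0.1% formaldehyde), proximity-ligated, PCR-amplified and sequenced on an Illumina NextSeq500. The binding signal of each hexamer is its read frequency for a factor divided by its frequency for the tag-only sample.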
# [2] = target: T2, GABPA (Homo sapiens, UniProt Q06546 1-454)
# T2 sequence: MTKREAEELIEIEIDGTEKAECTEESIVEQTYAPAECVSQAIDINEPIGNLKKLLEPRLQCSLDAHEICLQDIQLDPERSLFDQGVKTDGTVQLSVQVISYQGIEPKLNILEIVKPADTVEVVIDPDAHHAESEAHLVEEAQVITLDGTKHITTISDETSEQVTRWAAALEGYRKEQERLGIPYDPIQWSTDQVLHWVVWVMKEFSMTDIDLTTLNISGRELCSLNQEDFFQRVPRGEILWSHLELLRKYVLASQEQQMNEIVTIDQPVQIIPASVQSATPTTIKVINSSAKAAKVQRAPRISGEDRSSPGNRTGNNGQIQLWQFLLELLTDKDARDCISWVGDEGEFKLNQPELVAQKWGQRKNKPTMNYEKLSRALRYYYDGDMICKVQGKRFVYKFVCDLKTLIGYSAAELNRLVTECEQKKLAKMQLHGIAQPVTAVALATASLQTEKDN
# Procedure, shortened: as §1
# [3] = target: T3, ERG (Homo sapiens, UniProt P11308 1-479)
# T3 sequence: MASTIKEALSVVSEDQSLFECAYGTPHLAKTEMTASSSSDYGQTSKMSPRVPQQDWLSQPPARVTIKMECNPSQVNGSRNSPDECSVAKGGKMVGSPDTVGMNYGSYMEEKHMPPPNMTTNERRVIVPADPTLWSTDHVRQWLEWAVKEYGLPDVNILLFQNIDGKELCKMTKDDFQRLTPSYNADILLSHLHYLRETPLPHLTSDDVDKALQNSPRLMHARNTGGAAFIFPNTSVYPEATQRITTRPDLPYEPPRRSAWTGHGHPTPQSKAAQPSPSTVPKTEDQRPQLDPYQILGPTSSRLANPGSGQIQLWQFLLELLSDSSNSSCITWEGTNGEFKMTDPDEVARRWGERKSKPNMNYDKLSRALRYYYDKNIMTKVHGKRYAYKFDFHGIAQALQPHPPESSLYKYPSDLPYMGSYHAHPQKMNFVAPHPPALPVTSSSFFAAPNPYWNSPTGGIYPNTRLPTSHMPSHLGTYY
# Procedure, shortened: as §1
# [4] = target: SPIB (Homo sapiens, UniProt Q01892 1-262)
# Procedure, shortened: as §1
# [5] = target: T4, SPIC (Homo sapiens, UniProt Q8N5J4 1-248)
# T4 sequence: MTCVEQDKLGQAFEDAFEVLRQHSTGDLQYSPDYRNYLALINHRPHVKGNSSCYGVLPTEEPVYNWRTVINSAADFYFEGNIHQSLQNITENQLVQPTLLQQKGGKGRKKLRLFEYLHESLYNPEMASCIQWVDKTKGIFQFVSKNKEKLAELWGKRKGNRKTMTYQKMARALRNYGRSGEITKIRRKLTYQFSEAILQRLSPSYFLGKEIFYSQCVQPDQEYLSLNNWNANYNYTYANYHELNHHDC
# Procedure, shortened: as §1
# [6] = target: ELF4 (Homo sapiens, UniProt Q99607 1-663)
# Procedure, shortened: as §1
# [7] = target: T5, ELK4 (Homo sapiens, UniProt P28324-2 1-405)
# T5 sequence: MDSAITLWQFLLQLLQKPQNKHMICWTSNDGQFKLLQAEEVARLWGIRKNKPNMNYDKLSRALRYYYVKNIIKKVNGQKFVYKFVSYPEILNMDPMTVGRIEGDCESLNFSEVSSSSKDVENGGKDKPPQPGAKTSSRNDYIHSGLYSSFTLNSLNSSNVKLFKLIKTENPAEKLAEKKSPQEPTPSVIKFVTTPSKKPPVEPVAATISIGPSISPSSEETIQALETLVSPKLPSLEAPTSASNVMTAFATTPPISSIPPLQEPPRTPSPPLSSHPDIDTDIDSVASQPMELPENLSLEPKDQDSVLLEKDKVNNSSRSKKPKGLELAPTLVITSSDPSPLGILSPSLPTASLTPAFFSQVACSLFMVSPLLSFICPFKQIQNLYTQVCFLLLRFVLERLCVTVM
# Procedure, shortened: as §1
# [8] = target: T6, ELF3 (Homo sapiens, UniProt P78545 1-371)
# T6 sequence: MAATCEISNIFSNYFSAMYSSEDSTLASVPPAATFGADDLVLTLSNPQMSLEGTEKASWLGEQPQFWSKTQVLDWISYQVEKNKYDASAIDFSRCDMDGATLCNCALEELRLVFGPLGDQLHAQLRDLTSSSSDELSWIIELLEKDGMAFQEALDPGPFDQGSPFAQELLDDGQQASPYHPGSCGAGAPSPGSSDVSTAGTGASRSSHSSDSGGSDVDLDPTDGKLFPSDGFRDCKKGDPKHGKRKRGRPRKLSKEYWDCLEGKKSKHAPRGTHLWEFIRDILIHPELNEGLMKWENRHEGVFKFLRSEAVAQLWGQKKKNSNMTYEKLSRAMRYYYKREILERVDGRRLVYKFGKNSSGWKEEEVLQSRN
# Procedure, shortened: as §1
# [9] = target: ETV1 (Homo sapiens, UniProt P50549 1-477)
# Procedure, shortened: as §1
# [10] = target: T7, ERF (Homo sapiens, UniProt P50548 1-548)
# T7 sequence: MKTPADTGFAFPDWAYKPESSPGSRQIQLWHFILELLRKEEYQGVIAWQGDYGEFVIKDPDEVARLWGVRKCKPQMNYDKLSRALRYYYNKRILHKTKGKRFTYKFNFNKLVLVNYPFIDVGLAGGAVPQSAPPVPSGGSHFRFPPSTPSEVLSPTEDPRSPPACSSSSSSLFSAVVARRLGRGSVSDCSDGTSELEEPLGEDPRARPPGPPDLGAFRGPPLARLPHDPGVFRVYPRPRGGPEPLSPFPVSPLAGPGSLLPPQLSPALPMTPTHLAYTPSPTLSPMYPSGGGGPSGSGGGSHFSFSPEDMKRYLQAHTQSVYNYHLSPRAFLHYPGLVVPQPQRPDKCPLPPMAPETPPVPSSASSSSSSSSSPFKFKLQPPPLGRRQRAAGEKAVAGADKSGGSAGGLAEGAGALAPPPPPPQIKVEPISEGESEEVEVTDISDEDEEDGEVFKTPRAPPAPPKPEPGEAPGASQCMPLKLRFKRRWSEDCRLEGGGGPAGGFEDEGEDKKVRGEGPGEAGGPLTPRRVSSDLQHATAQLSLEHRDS
# Procedure, shortened: as §1
# [11] = target: T8, ETV3L (Homo sapiens, UniProt Q6ZN32 1-361)
# T8 sequence: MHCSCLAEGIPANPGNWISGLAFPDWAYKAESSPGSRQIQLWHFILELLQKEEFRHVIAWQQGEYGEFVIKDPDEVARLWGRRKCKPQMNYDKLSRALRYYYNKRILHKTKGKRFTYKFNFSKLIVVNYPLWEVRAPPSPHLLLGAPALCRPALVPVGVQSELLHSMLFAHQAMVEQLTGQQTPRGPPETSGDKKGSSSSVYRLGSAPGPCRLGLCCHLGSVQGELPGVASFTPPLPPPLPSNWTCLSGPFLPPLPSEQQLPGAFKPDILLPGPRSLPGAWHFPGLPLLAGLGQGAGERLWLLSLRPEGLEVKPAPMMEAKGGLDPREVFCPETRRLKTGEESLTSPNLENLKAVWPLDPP
# Procedure, shortened: as §1
# [12] = target: T9, ETS2 (Homo sapiens, UniProt P15036 1-469)
# T9 sequence: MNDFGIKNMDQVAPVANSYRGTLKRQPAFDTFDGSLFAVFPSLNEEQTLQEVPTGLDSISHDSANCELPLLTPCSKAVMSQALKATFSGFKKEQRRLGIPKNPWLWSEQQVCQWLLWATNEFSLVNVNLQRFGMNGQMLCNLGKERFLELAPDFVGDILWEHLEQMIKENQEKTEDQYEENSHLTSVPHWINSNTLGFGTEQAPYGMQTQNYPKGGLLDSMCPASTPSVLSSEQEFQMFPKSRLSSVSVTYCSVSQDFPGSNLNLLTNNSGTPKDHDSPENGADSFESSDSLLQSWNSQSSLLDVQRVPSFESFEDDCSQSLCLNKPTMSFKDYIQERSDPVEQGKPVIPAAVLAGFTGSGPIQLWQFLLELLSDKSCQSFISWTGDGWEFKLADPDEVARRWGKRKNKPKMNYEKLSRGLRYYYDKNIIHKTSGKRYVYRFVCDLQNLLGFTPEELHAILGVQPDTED
# Procedure, shortened: as §1
# [13] = target: T10, SPDEF (Homo sapiens, UniProt O95238 1-335)
# T10 sequence: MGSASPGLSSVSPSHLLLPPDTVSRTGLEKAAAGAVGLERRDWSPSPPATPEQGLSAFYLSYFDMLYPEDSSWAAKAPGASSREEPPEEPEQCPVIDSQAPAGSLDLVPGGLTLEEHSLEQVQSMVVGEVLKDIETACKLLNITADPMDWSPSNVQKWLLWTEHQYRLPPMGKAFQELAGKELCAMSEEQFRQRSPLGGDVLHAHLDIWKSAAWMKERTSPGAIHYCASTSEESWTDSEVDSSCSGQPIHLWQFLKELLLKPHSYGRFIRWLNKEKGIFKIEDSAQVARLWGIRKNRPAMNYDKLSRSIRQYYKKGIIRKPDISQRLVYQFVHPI
# Procedure, shortened: as §1
# [14] = target: T11, ETV3 (Homo sapiens, UniProt P41162-2 1-143)
# T11 sequence: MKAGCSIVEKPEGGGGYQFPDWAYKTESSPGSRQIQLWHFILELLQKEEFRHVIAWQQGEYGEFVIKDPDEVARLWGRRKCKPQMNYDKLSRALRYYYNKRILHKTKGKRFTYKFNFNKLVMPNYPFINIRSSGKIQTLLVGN
# Procedure, shortened: as §1
# [15] = target: ETV6 (Homo sapiens, UniProt P41212 1-452)
# Procedure, shortened: as §1
# ELF4, sequence (Q99607 whole entry): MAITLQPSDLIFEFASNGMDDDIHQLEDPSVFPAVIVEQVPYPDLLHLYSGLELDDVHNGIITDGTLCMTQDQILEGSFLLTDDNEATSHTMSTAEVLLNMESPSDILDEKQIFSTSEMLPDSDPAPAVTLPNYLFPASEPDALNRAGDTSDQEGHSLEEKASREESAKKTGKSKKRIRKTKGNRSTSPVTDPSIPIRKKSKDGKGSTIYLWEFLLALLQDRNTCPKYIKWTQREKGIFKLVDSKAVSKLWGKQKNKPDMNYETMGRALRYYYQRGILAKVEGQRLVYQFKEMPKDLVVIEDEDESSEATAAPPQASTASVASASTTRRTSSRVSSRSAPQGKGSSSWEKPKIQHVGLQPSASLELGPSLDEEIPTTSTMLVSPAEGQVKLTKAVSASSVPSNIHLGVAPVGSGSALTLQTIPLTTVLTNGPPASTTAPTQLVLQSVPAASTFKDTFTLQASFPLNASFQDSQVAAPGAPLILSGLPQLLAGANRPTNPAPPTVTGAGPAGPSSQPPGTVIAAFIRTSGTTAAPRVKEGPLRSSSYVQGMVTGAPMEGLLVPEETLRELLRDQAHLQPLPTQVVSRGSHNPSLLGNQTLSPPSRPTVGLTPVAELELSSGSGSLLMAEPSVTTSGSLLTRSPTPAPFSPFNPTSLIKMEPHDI
# SPIB, sequence (Q01892 whole entry): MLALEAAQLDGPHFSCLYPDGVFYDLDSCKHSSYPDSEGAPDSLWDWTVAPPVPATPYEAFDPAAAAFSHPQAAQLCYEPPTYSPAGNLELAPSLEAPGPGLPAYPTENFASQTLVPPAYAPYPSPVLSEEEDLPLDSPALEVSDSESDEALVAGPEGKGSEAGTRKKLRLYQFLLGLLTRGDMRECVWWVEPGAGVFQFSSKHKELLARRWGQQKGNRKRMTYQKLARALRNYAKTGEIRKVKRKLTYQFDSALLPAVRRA
# ETV1, sequence (P50549 whole entry): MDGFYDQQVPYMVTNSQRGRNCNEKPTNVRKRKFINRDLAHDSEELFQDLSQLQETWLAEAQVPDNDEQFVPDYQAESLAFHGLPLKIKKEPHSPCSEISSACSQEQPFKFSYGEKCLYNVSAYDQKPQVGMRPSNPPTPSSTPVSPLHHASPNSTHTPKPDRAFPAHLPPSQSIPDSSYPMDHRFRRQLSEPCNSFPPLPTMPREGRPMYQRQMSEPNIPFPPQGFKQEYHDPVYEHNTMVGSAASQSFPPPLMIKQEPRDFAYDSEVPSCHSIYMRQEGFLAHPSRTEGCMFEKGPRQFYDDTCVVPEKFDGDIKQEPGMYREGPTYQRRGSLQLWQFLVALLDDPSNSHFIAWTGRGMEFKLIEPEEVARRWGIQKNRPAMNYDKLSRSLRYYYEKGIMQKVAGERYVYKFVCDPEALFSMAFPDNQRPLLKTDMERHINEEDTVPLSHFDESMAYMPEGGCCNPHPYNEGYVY
# ETV6, sequence (P41212 whole entry): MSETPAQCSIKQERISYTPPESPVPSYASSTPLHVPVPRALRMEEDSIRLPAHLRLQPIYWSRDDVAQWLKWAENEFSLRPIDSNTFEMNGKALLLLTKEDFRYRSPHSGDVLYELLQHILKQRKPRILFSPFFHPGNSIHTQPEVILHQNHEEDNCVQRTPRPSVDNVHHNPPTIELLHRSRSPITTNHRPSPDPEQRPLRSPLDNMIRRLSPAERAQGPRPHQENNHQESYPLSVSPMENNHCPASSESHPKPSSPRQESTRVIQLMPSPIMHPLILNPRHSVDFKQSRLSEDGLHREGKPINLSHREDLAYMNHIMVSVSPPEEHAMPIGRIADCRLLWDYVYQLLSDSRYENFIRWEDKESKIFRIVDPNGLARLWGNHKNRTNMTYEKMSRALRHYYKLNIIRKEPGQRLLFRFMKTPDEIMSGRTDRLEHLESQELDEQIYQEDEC
sequence,measurement,setting,value
TGGATA,binding signal,[1],"1.05 fold enrichment (6-mer frequency, TF over GST control)"
same,binding signal,[2],"1.1 fold enrichment (6-mer frequency, TF over GST control)"
same,binding signal,[3],"1.08 fold enrichment (6-mer frequency, TF over GST control)"
same,binding signal,[4],"1.12 fold enrichment (6-mer frequency, TF over GST control)"
same,binding signal,[5],"1.04 fold enrichment (6-mer frequency, TF over GST control)"
same,binding signal,[6],"1.05 fold enrichment (6-mer frequency, TF over GST control)"
same,binding signal,[7],"1.07 fold enrichment (6-mer frequency, TF over GST control)"
same,binding signal,[8],"1.16 fold enrichment (6-mer frequency, TF over GST control)"
same,binding signal,[9],"1.09 fold enrichment (6-mer frequency, TF over GST control)"
same,binding signal,[10],"1 fold enrichment (6-mer frequency, TF over GST control)"
same,binding signal,[11],"1.04 fold enrichment (6-mer frequency, TF over GST control)"
same,binding signal,[12],"1.06 fold enrichment (6-mer frequency, TF over GST control)"
same,binding signal,[13],"1.06 fold enrichment (6-mer frequency, TF over GST control)"
same,binding signal,[14],"1.06 fold enrichment (6-mer frequency, TF over GST control)"
same,binding signal,[15],"1 fold enrichment (6-mer frequency, TF over GST control)"
